ABCB6 inh MLPCN: inhibitors of human ABC transporter ABCB6 | AID 602162 | Q9NP58 | hit rate 0.19% among 360,000 | fluorescence ratio to DMSO, % at 10 µM | K562-ABCB6 porphyrin accumulation, flow cytometry, 1 h; hits give low values;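 active = fluorescence ratio to DMSO below 75%, the collection mean minus 3 SD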;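 also: signal is porphyrin accumulated inside mitochondria; 100% equals median channel fluorescence of DMSO control wells; lower ratio means ABCB6 inhibition with less porphyrin fluorescence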
Target sequence (Q9NP58 whole entry, looked up): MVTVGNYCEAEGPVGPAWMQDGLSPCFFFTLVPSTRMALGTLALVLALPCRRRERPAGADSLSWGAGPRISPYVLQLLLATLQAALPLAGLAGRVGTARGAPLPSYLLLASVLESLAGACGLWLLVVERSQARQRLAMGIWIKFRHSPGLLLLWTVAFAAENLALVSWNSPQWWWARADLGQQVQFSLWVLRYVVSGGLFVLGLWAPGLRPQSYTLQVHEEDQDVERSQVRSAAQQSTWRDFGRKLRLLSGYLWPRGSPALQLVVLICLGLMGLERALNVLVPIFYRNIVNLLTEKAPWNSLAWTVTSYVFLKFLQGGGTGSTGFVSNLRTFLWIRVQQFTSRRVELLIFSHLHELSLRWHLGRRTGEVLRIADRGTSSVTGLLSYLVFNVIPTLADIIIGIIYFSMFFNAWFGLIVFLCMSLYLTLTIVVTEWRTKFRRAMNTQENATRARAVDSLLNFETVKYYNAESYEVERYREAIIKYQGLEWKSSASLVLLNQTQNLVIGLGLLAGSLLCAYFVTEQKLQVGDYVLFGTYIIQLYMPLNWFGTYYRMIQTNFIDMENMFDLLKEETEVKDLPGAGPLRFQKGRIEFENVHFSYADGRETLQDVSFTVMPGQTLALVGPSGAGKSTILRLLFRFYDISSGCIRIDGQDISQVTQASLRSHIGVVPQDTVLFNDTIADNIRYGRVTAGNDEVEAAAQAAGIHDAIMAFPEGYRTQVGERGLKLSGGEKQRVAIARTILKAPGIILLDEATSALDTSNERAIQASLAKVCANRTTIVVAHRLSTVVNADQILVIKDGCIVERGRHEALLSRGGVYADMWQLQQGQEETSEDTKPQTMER
MEKK2mut PB1 HTS: signal of MEK5 binding to mutant human MEKK2 PB1 domain. bead flow cytometry, Alexa488-MEK5 binding to MEKK2 mutant. percent response, % at 10 µM. hit rate 0.35% among 290,000; in the data active = percent response above about 24%, passing the limit was not always enough
CRFR2-BP ag: agonists of human CRF-binding protein/CRF-R2 receptor complex; HEK293 CRF-R2/CRF-BP, calcium dye fluorescence (FLIPR); percent of saturating CRF peptide response; activation, % at 13.2 µM; hit rate 0.46% among 350,000;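 active = activation of at least 50%, plus an integration ratio under a set limit after plate pattern correction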;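 also: plate controls were neutral control wells without compound for no effect and CRF at EC100 for full effect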
MEKK2wt PB1 HTS: raises or lowers MEK5 binding to wildtype human MEKK2 PB1 domain. Q9Y2U5. hit rate 1.1% among 290,000. bead flow cytometry, Alexa488-MEK5 binding to MEKK2 WT; actives lie on both sides. binding response (% of control), % at 10 µM; in the data active = binding response below about 67% or above about 130%
CRFR2-BP antag: antagonists of CRF-binding protein/CRF-R2 receptor complex; hit rate 0.59% among 350,000; HEK293 CRF-R2/CRF-BP, CRF-induced calcium fluorescence; inhibition, % at 11.8 µM;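 active = inhibition of the ligand-induced calcium signal above about 50% at the single tested concentration, limit read from the data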
MEKK3 PB1 HTS: MEKK3-MEK5 PB1 interaction, increase or decrease. Q99759. bead-based flow cytometry, Alexa488-MEK5 binding to MEKK3; actives lie on both sides; 0 = blocked by unlabeled MEK5, 100 = vehicle. binding response (% of control), % at 10 µM. hit rate 1.4% among 290,000;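 active = binding response more than 3 SD above or below the average of its plate-row segment, actives on both sides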;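 also: Alexa488 bead fluorescence after subtracting the streptavidin-only scavenger bead signal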
Starred values were filed as active, the others as inactive; . = no result given; [ ] = dose if it differs, or a comment. Most compounds without a hit are left out; they make up all but 2.9% or so of the library.

SMILES	ABCB6 inh MLPCN	MEKK2mut PB1 HTS	CRFR2-BP ag	MEKK2wt PB1 HTS	CRFR2-BP antag	MEKK3 PB1 HTS
COc1ccc(N2CCN(C(=O)COC(=O)CCc3ccccc3)CC2)cc1	97	.	0	.	4	.
c1ccc(-c2nnc(-c3ccco3)n2-c2ccccc2)cc1	101	-1	2	103	39	100
Cc1ccc(S(=O)(=O)NCC(=O)OCC(=O)N(C)C2CCS(=O)(=O)C2)cc1 (stereo not drawn)	100	.	3	.	8	.
O=C(COc1c(Br)cc(Br)cc1Br)N/N=C/c1ccco1	99	-6	-1	97	7	94
NC(=O)c1c(NC(=O)c2ccccc2)sc2c1CCN(Cc1ccccc1)C2	98	-3	178*	101	-182	102
COc1ccc(CN2CCS(=O)(=O)CC2)cc1OC	100	-3	5	106	64*	105
Cc1ccc(C(=O)N2c3ccccc3N(Cc3ccccc3)C(=O)C2(C)C)cc1	90	3	6	100	52*	106
O=C(c1ccc(F)cc1)N(Cc1cccs1)C1CCS(=O)(=O)C1 (stereo not drawn)	99	-18	0	0.0*[inhibitor]	14	2.0*[inhibitor]
CCN(CC)CCNC(=O)C(Cl)=C1C(Cl)=C(Cl)C(Cl)=C1Cl	97	.	-1	.	-1	.
Nc1cc(=O)[nH]c(SCC(=O)Nc2nc3ccc([N+](=O)[O-])cc3s2)n1	.	3	.	108	.	107
COc1ccc(NC(=O)CC2SC(=NCC3CCCO3)NC2=O)cc1 (stereo not drawn)	99	-2	0	98	3	99
Cc1nn(C)c(Cl)c1CN1CCC(CO)(CCOc2ccccc2)CC1	104	-5	-2	96	6	96
CCN(c1ccccc1)S(=O)(=O)c1ccc(C(=O)N(CCCN(C)C)c2nc3cc4c(cc3s2)OCO4)cc1	102	25*	4	158*	-20	106
CC(Oc1ccccc1)C(=O)Nc1ccc(C(N)=O)cc1 (stereo not drawn)	107	-2	9	98	3	98
O=C(O)C[C@@H](CNC(=O)COc1ccc2ccc(=O)oc2c1)c1ccc(Cl)cc1	97	0	0	93	-10	97
CC(NC(=O)COC(=O)c1ccc2c(c1)S(=O)(=O)N=C1CCCCCN12)C12CC3CC(CC(C3)C1)C2 (stereo not drawn)	100	19	2	109	7	105
COc1ccc(C2=NNC(c3ccco3)=Nc3ccc(F)cc32)cc1	100	1	-2	106	54*	105
CCOc1ccccc1-c1c2cc(O)c(=O)cc-2oc2cc(O)c(O)cc12	139	51*	260*	166*	-219	137*
Fc1ccc(Oc2ccnc(Cl)n2)c(Cl)c1	.	.	-1	.	53*	.
O=C(c1ccc2snnc2c1)N1CCN(c2ccccn2)CC1	117	3	0	103	79*	101
Cc1cc(NC(=O)COC(=O)C(Cc2ccccc2)NC(=O)c2ccco2)no1 (stereo not drawn)	94	2	153*	102	-66	102
CC(C)(C)NC(=O)/C(=C/c1ccccc1F)NC(=O)c1ccc([N+](=O)[O-])cc1	100	0	-1	99	52*	100
CCCCCCn1c(N2CCC(C(N)=O)CC2)nc2c1c(=O)[nH]c(=O)n2C	93	6	0	110	-42	103
CC(=O)c1c(Cl)nc2cccc3c2c1-c1ccccc1C3=O	100	6	1	105	-17	107
Cc1c(C(=O)NN)nn(-c2ccc(Cl)cc2)c(=O)c1C#N	99	0	1	101	82*	106
SMILES	ABCB6 inh MLPCN	MEKK2mut PB1 HTS	CRFR2-BP ag	MEKK2wt PB1 HTS	CRFR2-BP antag	MEKK3 PB1 HTS
CCN1CCN(C(=O)C23CCC(C)(C(=O)C2Br)C3(C)C)CC1 (stereo not drawn)	104	-23	1	78	-17	79
O=C(NC(=S)NNC(=O)c1cccs1)c1ccccc1	102	9	27	106	-7	102
CC1CCCCN1S(=O)(=O)c1ccc2[nH]c(=O)cc(C(=O)NCCCN3CCCCCC3)c2c1 (stereo not drawn)	99	20	-1	143*	-17	103
COc1cccc(-c2ccc3ncnc(NCc4cccs4)c3c2)c1	97	.	-2	.	54*	.
CCn1c(C)c(C)c2cc(C(=O)NCCCN3CCCCC3C)ccc21 (stereo not drawn)	110	41*	-3	17*	3	103
O=C1C2CCCN2c2ccc(S(=O)(=O)N3CCOCC3)cc2N1Cc1cccc(C(F)(F)F)c1 (stereo not drawn)	.	0	.	-8.0*	.	98
CC(C)(C)c1ccc(S(=O)(=O)NC(=O)C2(C)CCN2C(=O)C2CCCCC2)cc1 (stereo not drawn)	98	.	.	.	.	.
CCCN(CCC)S(=O)(=O)c1ccc(C(=O)OCCN2C(=O)c3cccc4c(N5CCOCC5)ccc(c34)C2=O)cc1	182	0	114*	92	-106	94
CC(=O)N=c1sc(S(N)(=O)=O)nn1C	99	-2	-2	98	111*	91
C=CCn1c(=O)[nH]c2nc3cc(N=CN(C)C)c(C)cc3nc2c1=O	109	-3	144*	98	-76	101
O=C1NC(=O)/C(=C\c2cn(CC(=O)N3CCOCC3)c3ccccc23)S1	101	-1	0	104	-2	103
O=C(O)c1ccccc1NC(=S)NC(=O)c1sc2ccccc2c1Cl	89	0	-1	103	-1	103
COc1cccc(CN2CCN(c3cccc(C(F)(F)F)c3)CC2)c1OC	99	1	1	96	54*	96
Cc1nn(C)cc1CNC(=O)c1cccc(F)c1	97	0	-2	103	10	107
CCOc1ccc(C(C)=O)cc1COC(=O)CNC(=O)C12CC3CC(CC(C3)C1)C2	105	.	-1	.	1	.
CCOC(=O)C1CCCN(S(=O)(=O)c2ccccc2)C1 (stereo not drawn)	95	-2	-1	91	78*	96
COc1ccc(C(=O)NNC(=S)NC(=O)c2ccc(Cl)cc2)cc1	.	.	117*	.	2	.
S=C1NCN(CCc2ccccc2)CN1Cc1ccccc1	99	-1	1	104	108*	103
COc1ccc(-c2ncccc2O)cc1	106	4	-1	102	0	103
COc1cc(/C=C/C(=O)OCC(=O)NC(=O)C2COc3ccccc3O2)ccc1OC(F)F (stereo not drawn)	98	.	1	.	-3	.
